# Test results published in the supplement of paper PMC8387472.
# Columns and labels:
# Settings in all cases: mESC; 2uM; 72 h treatment, harvest day 5
# [1] = compound: O=c1cc(N2CCOCC2)oc2c(-c3ccc4c(c3)OCCO4)csc12; assay: fraction of edited reads among all mapped reads; higher = more Cas9 editing
# [2] = compound: S=c1[nH]cnc2nc[nH]c12 [Mercaptopurine (6-MP)]; assay: as above
# [3] = compound: S=c1nc[nH]c2nc[nH]c12 [6-Mercaptopurine (6-MP) Monohydrate]; assay: as above
# [4] = compound: CC(=O)O/N=C1\C(=O)N(Cc2cc(Cl)ccc2Cl)c2ccc(Cl)cc21; assay: fraction of microhomology deletions among edited reads; higher = more MH deletions
# [5] = compound: CC(C)(C#N)c1ccc(N2C(=O)OCc3cnc4ccc(-c5cnc6ccccc6c5)cc4c32)cc1; assay: as above
# [6] = compound: CCCCOc1c(C(=O)c2c(F)cc(C)cc2F)c[nH]c2nncc1-2; assay: as above
# [7] = compound: CCN1CCN(CC(=O)Nc2ccc(-c3cccc4c(=O)cc(N5CCOCC5)oc34)c3sc4ccccc4c23)CC1; assay: as above
# [8] = compound: CCc1c2c(nc3ccc(OC(=O)N4CCC(N5CCCCC5)CC4)cc13)-c1cc3c(c(=O)n1C2)COC(=O)[C@]3(O)CC [Irinotecan HCl Trihydrate]; assay: as above
# [9] = compound: CCn1c(=O)c(-c2ccc(Cl)cc2Cl)cc2cnc(Nc3ccc(N4CCNCC4)c(F)c3)nc21; assay: as above
# [10] = compound: CNc1ccc([N+](=O)[O-])c(Nc2ccc3[nH]ncc3c2)n1; assay: as above
Target,fraction of edited reads among all mapped reads [1],fraction of edited reads among all mapped reads [2],fraction of edited reads among all mapped reads [3],fraction of microhomology deletions among edited reads [4],fraction of microhomology deletions among edited reads [5],fraction of microhomology deletions among edited reads [6],fraction of microhomology deletions among edited reads [7],fraction of microhomology deletions among edited reads [8],fraction of microhomology deletions among edited reads [9],fraction of microhomology deletions among edited reads [10]
"4.0 (DMSO control at this site: 1-bp insertion 0.146, MH deletion 0.523, edited 0.125) ACGCCTTAGTGCACGAGTGACGGGATAATGTGGTCTCAGGTAATTGATAGGCTTCCAACTT",0.0874,0.174,0.122,0.582,0.526,0.507,0.635,0.564,0.591,0.527
46.0 TTAAGAGCAATGTTCACGCAACTTGAAATTATATCTGTGGTCTTCAAATTGTCTTTTGTCA,–,–,0.0652,–,0.597,0.422,–,–,–,0.376
"16.0 (DMSO control at this site: 1-bp insertion 0.172, MH deletion 0.29, edited 0.05) CGGACTGCACACATGGGTAGGATCGTGCACGCGAGGTAGGATCGTGCACGCGAAGTTATTC",0.0306,0.0811,0.0574,0.319,0.293,0.294,0.34,0.252,0.308,0.252
"47.0 (DMSO control at this site: 1-bp insertion 0.095, MH deletion 0.585, edited 0.118) GAGTGGTCCCGAGCCAGGAACTGTGTGTGTTGCAGGGGGGCAGTAACTCCCCAACTCCCTC",0.0673,0.143,0.101,0.564,0.539,0.518,0.62,0.473,0.597,0.542
"45.0 (DMSO control at this site: 1-bp insertion 0.017, MH deletion 0.666, edited 0.101) TTACACAGCATGAACTGCTAGGTGATGATGTCAGATTCGGTTTTACTAACTTCTCCAAAAA",0.0613,0.128,0.092,0.623,0.655,0.62,0.654,0.631,0.655,0.622
"42.0 (DMSO control at this site: 1-bp insertion 0.145, MH deletion 0.655, edited 0.132) GGGCTAAACCTATGAGCACAGTAGAACTAAGGGTGGGTGGTGTAGCTAAAGAACTTGACCA",0.0994,0.171,0.109,0.699,0.678,0.696,0.734,0.672,0.706,0.633
"20.0 (DMSO control at this site: 1-bp insertion 0.349, MH deletion 0.138, edited 0.084) TACAGGTGTAGACTGGTTACGTGGCTGCGGAATTGACTGGTTACGTGGCTGCGGAATTTTG",0.0465,0.111,0.082,0.235,0.239,0.174,0.285,0.222,0.12,0.136
"32.0 (DMSO control at this site: 1-bp insertion 0.03, MH deletion 0.85, edited 0.898) AGAAGTCCAGGATCAGGGGGACTGGGGTCGGGAGGGTGGGGCAGGAAGGAAGCCAGAATCA",0.84,0.906,0.874,0.93,0.904,0.914,0.912,0.901,0.905,0.895
"39.0 (DMSO control at this site: 1-bp insertion 0.328, MH deletion 0.371, edited 0.204) CTGCACAGTCACTTAGGATAGGAGAAGATGATGTATAGGGTTTAGTGGGAGATGTTGCAAG",0.121,0.243,0.167,0.412,0.405,0.358,0.539,0.384,0.367,0.332
